Assay results from PubChem BioAssay (NCATS).
Values joined by “and” are separate entries in the source; they are usually repeats but may differ in a detail not shown here. Equal values may be shown once. Results filed as inconclusive are left out. Active and inactive are the calls of the source. Unless noted, calls come from the whole dose curve; as a rule, active = well fitted curve in either direction with a large enough effect (not every such curve was filed as active); inconclusive = small, poorly fitted or top-dose-only effect, or another doubt; inactive = flat fitted curve, though single readings scatter.

What was measured:
[1] = target: Lysosomal acid glucosylceramidase (Homo sapiens) (UniProt P04062); test: Glucocerebrosidase-p2 (AID 348; in the data active = potency below about 10 µM; note: potency is the fitted concentration of half-maximal effect); conditions: purified GBA, blue fluorogenic substrate, 40 min
In short: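 Compounds titrated from 0.6 nM upwards against 0.2 nM enzyme in pH 5.9 citric acid/KH2PO4, taurocholate, tween-20; blue fluorogenic substrate 80 uM, 40 min room temperature, stopped and read Ex 365/Em 440 for AC50.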

[2] = AP1 Signaling Pathway (AID 357); conditions: ME-180 AP-1-bla reporter, EGF-induced, beta-lactamase ratio, 5 h;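 note: ME-180 reporter cells stimulated with EGF at its EC50 level; % is set by controls: 0 for no effect and ±100 for the full control effect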
In short: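 AP-1-bla ME-180 cells, Opti-MEM + 0.5% dialyzed FBS, plated overnight 37 °C. Cpd titration + EC50 EGF, 5 h 37 °C. CCF4 2.5 h RT; ex 405, em 460/530 ratio → %activity, AC50.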

[3] = target: Cytochrome P450 1A2 (Homo sapiens) (UniProt P05177); test: p450-cyp1a2 (AID 410; calls by dose curve; note: potency is the fitted concentration of half-maximal effect;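 for activity change, negative = inhibition: -100% = full effect of reference inhibitor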); conditions: recombinant CYP1A2, luciferin-ME demethylation, luminescence; series mostly up to 11.4 µM
In short: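 Inhibition was calculated relative to 57 uM furafylline (full inhibition). The reaction used human CYP1A2 at 20nM with Luciferin-ME at its Km, 100uM, driven by an NADPH-regenerating system for 60 min at room temperature.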

[4] = NFAT Signaling Pathway (AID 444); conditions: Jurkat NFAT-bla M1, carbachol, beta-lactamase ratio, 5 h;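 note: carbachol stimulus at about its EC50 of 1 µM final; % is set by controls: 0 for no effect and ±100 for the full control effect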
In short: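 Jurkat cells carrying an NFAT-driven β-lactamase reporter and co-transfected muscarinic M1 receptor were treated with compound plus carbachol (1 uM final, an EC50 level) for 5 h at 37 °C. CCF4 loading followed for 1 h at RT; 460/530 nm ratio gave %activity.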

[5] = Stat Signaling Pathway (AID 446); conditions: ME-180 (cervical carcinoma) SIE beta-lactamase reporter, IL-6 stimulated, 5 h;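 note: ME-180 cervical cancer cells given 40 pM IL-6 alongside compound; SIE-controlled beta-lactamase reporter measured as 460/530 nm FRET emission ratio; % is set by controls: 0 for no effect and ±100 for the full control effect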
In short: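 IL-6/STAT signaling read in ME-180 cells via an SIE beta-lactamase reporter. Stimulus was 40 pM IL-6 (its AC50) for 5 hrs, so both activation and inhibition register.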

[6] = target: Glucocorticoid receptor (Homo sapiens) (UniProt P04150); test: GR-GFP Redistribution (AID 450;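 active = compounds whose dose series gives a full or clear partial fitted curve of increased nuclear translocation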; note: potency is the fitted concentration of half-maximal effect); conditions: U2OS GR-GFP nuclear translocation, laser cytometry, 2 h
[7] = target: Glucocorticoid receptor (Homo sapiens) (UniProt P04150); test: GR-EFC Redistribution (AID 451; calls by dose curve; note: potency is the fitted concentration of half-maximal effect); conditions: CHO-K1 GR-EFC translocation, beta-gal luminescence, 2 h
In short: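 CHO-K1 cells stably expressing nuclear-localized β-gal enzyme acceptor and GR fused C-terminally to the enzyme donor fragment; ligand-driven nuclear translocation restores β-gal by complementation. Compounds titrated up to 46 uM final, 2 h at 37 °C; luminescence read.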

[8] = target: Mitogen-activated protein kinase 10 (Mus musculus) (UniProt Q61831); test: JNK3 AlphaScreen Assay (AID 530); conditions: JNK3 lysate, c-Jun phosphorylation; series mostly up to 11.4 µM;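 note: kinase came from lysate of stimulated human HepG2 cells; signal reports phosphorylation of biotinylated GST-cJun 1-79 at Ser73 with 10 µM ATP; % is set by controls: 0 for no effect and ±100 for the full control effect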
In short: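 JNK3 came from HepG2 lysates pre-activated with IL-1beta and TNF-alpha and phosphorylated biotinylated GST-cJun (1-79) at 10 uM ATP, pH 7.6, room temperature. Compounds were titrated. AlphaScreen signal used anti-phospho-cJun (Ser73) antibody.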

[9] = target: 3',5'-cyclic-AMP phosphodiesterase 4B (Homo sapiens) (UniProt Q07343); test: qHTS Assay for Inhibitors of PDE-IV (AID 607; active = well fitted activation curve with a large enough effect in the main read-out, with a control signal flat, not every such curve was filed as active; note: % of control where 0% means no effect); conditions: HEK293 ACTOne CNG channel cells, membrane potential fluorescence; series mostly up to 22.9 µM
In short: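 Live HEK293 cells with a modified cyclic nucleotide-gated (CNG) channel report intracellular cAMP via membrane-potential dye fluorescence (ex 535/em 590 nm). Endogenous PDE-IV was targeted. Compounds were tested at up to 22.9 uM final; RO 20-1724 100 uM served as control.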

[10] = target: Guanine nucleotide-binding protein G(i) subunit alpha-1 (Homo sapiens) (UniProt P63096); test: qHTS Assay for Inhibitors of RGS12 GoLoco Motif Activity (Green Fluorophore) (AID 879; active = well fitted curve in the direction sought with a large enough effect; an effect the other way counts as inactive or inconclusive;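 note: 0% = labeled peptide with Gαi1 and full inhibition = labeled peptide alone without protein; negative values mean loss of peptide binding seen as reduced polarization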); conditions: Galphai1/FITC-RGS12 GoLoco peptide, fluorescence polarization; series mostly up to 57.1 µM
In short: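 Fluorescence polarization assay: 50 nM Gαi1 with 10 nM FITC-labeled RGS12 GoLoco peptide in 10 mM Tris pH 7.5, 150 mM NaCl, 0.1 mM GDP, 0.05% NP40, 10 min at room temperature with compound.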

[11] = target: Cytochrome P450 3A4 (Homo sapiens) (UniProt P08684); test: qHTS Assay for Activators of Cytochrome P450 3A4 (AID 885; active = well fitted curve in the direction sought with a large enough effect; an effect the other way counts as inactive or inconclusive; note: nearly all actives have a fitted effect of over 65% in size); conditions: recombinant CYP3A4, Luciferin-PPXE luminescence, 60 min; series mostly up to 11.4 µM
In short: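 Quantitative HTS format: compounds preincubated with 20nM human CYP3A4 and Luciferin-PPXE substrate at KM, reaction started by NADPH regeneration, stopped after 60 min, luciferase luminescence read 20 min later.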

[12] = qHTS Assay for Identification of Small Molecule Agonists for Thrombopoietin (TPO) Signaling Pathway (AID 917; active = well fitted curve in the direction sought with a large enough effect; an effect the other way counts as inactive or inconclusive; note: % is set by controls: 0 for no effect and ±100 for the full control effect); conditions: TPO signaling pathway reporter cells, agonist qHTS, stimulated with TPO at its EC50; series mostly up to 38.5 µM
In short: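 Luminescence from a Glycoprotein IIb promoter–driven luciferase reporter served as read-out in murine Ba/F3 cells carrying the human TPO receptor. Cells, deprived of IL-3 overnight, received compounds with 26 pM TPO and were incubated 24 hrs at 37 C.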

[13] = target: Muscarinic acetylcholine receptor M1 (Rattus norvegicus) (UniProt P08482); test: qHTS Assay for Antagonists of Acetylcholine Muscarinic M1 Receptor: Kinetic Measurement of Intracellular Calcium Response (AID 943; active = well fitted curve in the direction sought with a large enough effect; an effect the other way counts as inactive or inconclusive;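 note: Fluo-4 calcium signal as peak divided by basal fluorescence over 4 min; nearly all actives have a fitted effect of over 75% in size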); conditions: M1-expressing cells, kinetic intracellular calcium fluorescence; series mostly up to 35.3 µM
In short: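 Intracellular calcium flux, recorded with Fluo-4 in a kinetic plate reader, served as signal; the response to carbachol at EC80 (100 nM final) was taken as maximal over minimal fluorescence after a 10 min compound pre-incubation in rat M1-CHO cells.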

[14] = target: Muscarinic acetylcholine receptor M1 (Rattus norvegicus) (UniProt P08482); test: qHTS Assay for Antagonists of Acetylcholine Muscarinic M1 Receptor: Measurement of IP-One Response (AID 944; active = well fitted curve in the direction sought with a large enough effect; an effect the other way counts as inactive or inconclusive; note: nearly all actives have a fitted effect of over 75% in size); conditions: CHO-M1 cells, IP-One HTRF, antagonist mode; series mostly up to 46.1 µM
In short: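 Steps: plate transfected CHO-M1 cells overnight; add test compound, 10 min; add carbachol (200 nM, EC80) in stimulation buffer with LiCl; incubate 30 min; add labelled IP1 tracer and anti-IP1 antibody in lysis buffer; read HTRF after 10 min.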

[15] = target: Pyruvate kinase (Leishmania mexicana) (UniProt Q27686); test: qHTS Validation Assay for Inhibitors of Leishmania Mexicana Pyruvate Kinase (AID 945; active = well fitted curve in the direction sought with a large enough effect; an effect the other way counts as inactive or inconclusive;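 note: 0% = DMSO only neutral control wells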); conditions: purified L. mexicana pyruvate kinase, enzyme activity, E451W mutant enzyme; series mostly up to 57.5 µM
In short: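 Eight-point qHTS titrations in triplicate, data normalized to DMSO neutral control. Reaction: 0.2 nM LmPYK E451W mutant, 0.5 mM PEP, 0.1 mM ADP, 7 mM MgCl2, pH 7.2, one hour at room temperature; luminescent ATP detection.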

[16] = target: Pyruvate kinase PKM (Homo sapiens) (UniProt P14618); test: qHTS Assay for Activators of Human Muscle Pyruvate Kinase (AID 954; active = well fitted curve in the direction sought with a large enough effect, not every such curve was filed as active;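 note: 0% = uninhibited enzyme and -100% = no enzyme or full thiadiazolimine inhibition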); conditions: purified human muscle pyruvate kinase, luciferase-coupled luminescence, 1 h; series mostly up to 57.5 µM
In short: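 Enzyme was run at intermediate activity so both inhibitors and activators could be detected. ATP formed from ADP and PEP by 0.1 nM human PKM2 during a 1 h room-temperature incubation was quantified by coupled luciferase luminescence.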

[17] = target: Alpha-galactosidase A (Homo sapiens) (UniProt P06280); test: Counterscreen for Glucocerebrosidase Inhibitors: qHTS Assay for Human alpha-Galactosidase at pH 4.5 (AID 992; active = well fitted curve in the direction sought with a large enough effect; an effect the other way counts as inactive or inconclusive; note: 0% is about no effect); conditions: purified enzyme, fluorogenic substrate; series mostly up to 76.9 µM
In short: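 Read-out is 4-methylumbelliferone fluorescence (365 nm excitation, 440 nm emission) after a pH 10 NaOH/glycine stop. Reactions held 2 nM enzyme and 80 uM substrate at pH 4.5 for 20 min at room temperature.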

[18] = target: alpha-glucosidase (Oryza sativa, rice) (UniProt Q653V4); test: Counterscreen for Glucocerebrosidase Inhibitors: qHTS Assay for Rice alpha-Glucosidase at pH 5.0 (AID 997; active = well fitted curve in the direction sought with a large enough effect; an effect the other way counts as inactive or inconclusive;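 note: 0% = full activity with enzyme and -100% = basal without enzyme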); conditions: rice alpha-glucosidase enzyme activity; series mostly up to 76.9 µM
In short: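 Rice alpha-glucosidase (4 nM final) with 400 uM 4-methylumbelliferyl-alpha-D-glucopyranoside in citrate buffer pH 5.0, 20 min at room temperature, stopped at pH 10; fluorescence 365/440 nm, compounds 0.7 nM–77 uM, AC50 from Hill fits.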

[19] = at 7.69 µM (top of the series) unless noted

3',5'-cyclic-AMP phosphodiesterase 4B (Homo sapiens), sequence (Q07343 whole entry, looked up): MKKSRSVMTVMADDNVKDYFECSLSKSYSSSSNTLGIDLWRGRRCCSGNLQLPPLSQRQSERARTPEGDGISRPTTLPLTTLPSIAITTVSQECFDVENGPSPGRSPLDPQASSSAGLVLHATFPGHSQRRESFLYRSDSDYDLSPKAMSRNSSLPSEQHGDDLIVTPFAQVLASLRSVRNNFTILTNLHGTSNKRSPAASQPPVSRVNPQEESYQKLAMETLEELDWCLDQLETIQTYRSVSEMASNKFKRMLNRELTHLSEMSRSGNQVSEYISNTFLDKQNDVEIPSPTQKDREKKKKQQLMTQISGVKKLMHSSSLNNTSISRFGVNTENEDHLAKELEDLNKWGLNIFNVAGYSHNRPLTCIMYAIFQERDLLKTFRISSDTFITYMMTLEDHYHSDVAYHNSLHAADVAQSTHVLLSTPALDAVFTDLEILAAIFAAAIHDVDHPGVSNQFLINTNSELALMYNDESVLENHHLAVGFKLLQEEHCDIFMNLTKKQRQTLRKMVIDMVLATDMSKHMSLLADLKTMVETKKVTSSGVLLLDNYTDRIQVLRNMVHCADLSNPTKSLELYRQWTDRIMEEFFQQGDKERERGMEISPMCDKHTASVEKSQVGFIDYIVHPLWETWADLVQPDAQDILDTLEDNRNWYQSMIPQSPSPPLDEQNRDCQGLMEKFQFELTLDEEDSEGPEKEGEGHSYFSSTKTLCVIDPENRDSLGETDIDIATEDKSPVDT
Cytochrome P450 1A2 (Homo sapiens), sequence (P05177 whole entry, looked up): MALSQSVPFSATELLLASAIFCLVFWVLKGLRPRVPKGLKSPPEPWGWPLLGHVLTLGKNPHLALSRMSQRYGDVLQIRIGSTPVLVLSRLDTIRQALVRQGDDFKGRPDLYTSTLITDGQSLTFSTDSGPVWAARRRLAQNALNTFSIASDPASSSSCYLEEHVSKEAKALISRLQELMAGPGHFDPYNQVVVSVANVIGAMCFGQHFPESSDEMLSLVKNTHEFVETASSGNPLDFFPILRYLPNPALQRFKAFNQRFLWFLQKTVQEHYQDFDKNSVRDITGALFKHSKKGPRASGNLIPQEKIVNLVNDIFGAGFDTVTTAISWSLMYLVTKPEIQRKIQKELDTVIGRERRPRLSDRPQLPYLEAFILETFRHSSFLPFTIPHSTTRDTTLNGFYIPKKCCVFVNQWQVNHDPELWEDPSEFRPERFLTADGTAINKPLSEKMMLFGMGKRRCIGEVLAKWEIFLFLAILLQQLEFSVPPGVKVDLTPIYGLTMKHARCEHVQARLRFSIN
Glucocorticoid receptor (Homo sapiens), sequence (P04150 whole entry, looked up, the tested form may be a part): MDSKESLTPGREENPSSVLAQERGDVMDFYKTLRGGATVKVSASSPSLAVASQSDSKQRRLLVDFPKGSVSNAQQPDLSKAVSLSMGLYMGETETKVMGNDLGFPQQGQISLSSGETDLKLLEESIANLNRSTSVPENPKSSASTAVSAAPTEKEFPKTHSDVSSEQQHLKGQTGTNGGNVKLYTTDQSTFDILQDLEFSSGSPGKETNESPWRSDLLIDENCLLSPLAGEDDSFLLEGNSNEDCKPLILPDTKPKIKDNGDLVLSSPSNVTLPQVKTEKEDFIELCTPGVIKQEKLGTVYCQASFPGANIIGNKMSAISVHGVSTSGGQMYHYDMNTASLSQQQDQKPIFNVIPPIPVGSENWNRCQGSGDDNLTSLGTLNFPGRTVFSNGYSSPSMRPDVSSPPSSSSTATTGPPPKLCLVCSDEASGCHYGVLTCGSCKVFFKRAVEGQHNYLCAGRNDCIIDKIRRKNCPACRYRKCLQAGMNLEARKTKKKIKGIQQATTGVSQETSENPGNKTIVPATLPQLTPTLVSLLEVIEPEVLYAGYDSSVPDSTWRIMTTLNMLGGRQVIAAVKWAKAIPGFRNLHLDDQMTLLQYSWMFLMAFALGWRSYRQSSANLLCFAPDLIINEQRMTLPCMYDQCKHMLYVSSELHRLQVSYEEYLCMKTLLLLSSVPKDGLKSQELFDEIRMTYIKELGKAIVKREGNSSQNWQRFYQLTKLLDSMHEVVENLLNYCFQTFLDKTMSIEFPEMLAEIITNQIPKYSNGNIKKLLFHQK
Lysosomal acid glucosylceramidase (Homo sapiens), sequence (P04062 whole entry, looked up): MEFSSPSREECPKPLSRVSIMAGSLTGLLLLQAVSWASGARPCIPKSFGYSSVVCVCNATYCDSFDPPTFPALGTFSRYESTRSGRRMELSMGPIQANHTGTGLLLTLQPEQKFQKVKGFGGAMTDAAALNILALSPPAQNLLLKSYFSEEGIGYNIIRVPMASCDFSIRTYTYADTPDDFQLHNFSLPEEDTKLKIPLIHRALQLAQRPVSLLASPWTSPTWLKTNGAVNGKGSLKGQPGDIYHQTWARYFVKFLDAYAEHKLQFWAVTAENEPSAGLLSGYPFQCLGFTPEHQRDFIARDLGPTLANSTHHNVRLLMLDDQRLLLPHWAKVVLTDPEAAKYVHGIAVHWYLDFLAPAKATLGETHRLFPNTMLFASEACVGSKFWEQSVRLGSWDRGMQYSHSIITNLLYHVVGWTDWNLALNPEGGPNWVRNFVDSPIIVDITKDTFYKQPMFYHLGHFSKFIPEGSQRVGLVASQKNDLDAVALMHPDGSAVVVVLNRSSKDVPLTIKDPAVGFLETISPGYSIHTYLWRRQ
Muscarinic acetylcholine receptor M1 (Rattus norvegicus), sequence (P08482 whole entry, looked up): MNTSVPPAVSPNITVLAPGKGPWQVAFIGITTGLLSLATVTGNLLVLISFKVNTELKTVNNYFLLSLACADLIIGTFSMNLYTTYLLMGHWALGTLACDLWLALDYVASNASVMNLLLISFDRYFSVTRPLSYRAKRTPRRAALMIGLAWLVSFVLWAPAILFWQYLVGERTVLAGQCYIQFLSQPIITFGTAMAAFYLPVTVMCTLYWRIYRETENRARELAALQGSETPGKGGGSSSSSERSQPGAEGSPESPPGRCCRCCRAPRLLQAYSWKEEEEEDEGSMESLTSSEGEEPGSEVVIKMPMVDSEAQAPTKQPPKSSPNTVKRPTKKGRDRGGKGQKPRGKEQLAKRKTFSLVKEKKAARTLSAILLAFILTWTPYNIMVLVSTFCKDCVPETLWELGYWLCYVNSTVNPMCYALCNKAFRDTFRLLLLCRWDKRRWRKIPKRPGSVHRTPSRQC
Cytochrome P450 3A4 (Homo sapiens), sequence (P08684 whole entry, looked up): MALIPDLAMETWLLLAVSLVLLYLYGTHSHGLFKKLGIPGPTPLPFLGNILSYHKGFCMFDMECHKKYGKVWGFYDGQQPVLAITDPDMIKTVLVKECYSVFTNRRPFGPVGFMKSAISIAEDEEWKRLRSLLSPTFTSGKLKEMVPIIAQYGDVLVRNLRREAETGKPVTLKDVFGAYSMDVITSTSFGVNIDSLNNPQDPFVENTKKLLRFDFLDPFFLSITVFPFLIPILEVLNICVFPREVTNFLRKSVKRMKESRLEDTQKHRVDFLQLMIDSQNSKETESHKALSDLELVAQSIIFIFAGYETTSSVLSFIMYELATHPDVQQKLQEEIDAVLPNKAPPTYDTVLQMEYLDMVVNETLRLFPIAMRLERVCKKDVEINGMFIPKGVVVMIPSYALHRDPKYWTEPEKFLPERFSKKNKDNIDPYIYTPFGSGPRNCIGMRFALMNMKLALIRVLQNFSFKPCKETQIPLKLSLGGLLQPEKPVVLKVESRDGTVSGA
Alpha-galactosidase A (Homo sapiens), sequence (P06280 whole entry, looked up): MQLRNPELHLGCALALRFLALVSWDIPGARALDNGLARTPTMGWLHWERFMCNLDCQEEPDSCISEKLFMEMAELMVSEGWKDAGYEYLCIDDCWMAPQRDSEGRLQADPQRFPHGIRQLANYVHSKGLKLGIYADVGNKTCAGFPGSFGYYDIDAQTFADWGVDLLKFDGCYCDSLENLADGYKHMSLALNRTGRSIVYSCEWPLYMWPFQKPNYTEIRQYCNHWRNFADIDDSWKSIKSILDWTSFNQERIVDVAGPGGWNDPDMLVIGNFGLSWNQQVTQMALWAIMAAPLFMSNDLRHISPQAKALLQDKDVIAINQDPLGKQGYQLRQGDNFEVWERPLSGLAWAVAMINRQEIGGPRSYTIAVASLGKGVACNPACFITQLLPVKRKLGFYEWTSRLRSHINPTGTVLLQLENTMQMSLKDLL
Pyruvate kinase PKM (Homo sapiens), sequence (P14618 whole entry, looked up): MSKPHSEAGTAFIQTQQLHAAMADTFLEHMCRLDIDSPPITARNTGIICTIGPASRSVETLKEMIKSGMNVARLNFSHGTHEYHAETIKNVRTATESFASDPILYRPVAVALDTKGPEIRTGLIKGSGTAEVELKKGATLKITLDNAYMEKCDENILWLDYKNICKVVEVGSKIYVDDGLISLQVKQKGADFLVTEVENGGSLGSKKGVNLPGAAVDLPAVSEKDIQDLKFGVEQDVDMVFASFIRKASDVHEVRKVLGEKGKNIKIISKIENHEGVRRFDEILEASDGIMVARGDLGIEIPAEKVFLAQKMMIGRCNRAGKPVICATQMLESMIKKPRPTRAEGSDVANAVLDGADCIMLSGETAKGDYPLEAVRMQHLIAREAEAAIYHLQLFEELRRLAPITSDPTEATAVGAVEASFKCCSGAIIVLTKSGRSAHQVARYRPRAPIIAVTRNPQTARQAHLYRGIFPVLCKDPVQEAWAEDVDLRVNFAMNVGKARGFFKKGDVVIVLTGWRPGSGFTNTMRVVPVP
Guanine nucleotide-binding protein G(i) subunit alpha-1 (Homo sapiens), sequence (P63096 whole entry, looked up): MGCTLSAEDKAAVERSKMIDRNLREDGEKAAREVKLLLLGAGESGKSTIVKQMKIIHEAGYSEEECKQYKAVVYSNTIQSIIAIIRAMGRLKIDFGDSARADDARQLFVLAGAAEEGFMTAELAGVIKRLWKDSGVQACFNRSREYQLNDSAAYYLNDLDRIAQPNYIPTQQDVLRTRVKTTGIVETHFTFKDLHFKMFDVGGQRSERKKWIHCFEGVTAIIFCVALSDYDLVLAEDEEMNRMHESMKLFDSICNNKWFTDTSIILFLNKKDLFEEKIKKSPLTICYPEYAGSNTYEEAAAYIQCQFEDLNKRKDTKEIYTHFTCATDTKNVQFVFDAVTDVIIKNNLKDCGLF

C[N+]1(C)[C@@H]2CC(OC(=O)[C@@H](CO)c3ccccc3)C[C@@H]1[C@H]1O[C@H]12 (some centres undefined)
inactive: Potency [1] > 11.4 µM

CC(C)NCC[C@@H](O)c1cc2ccccc2o1
inactive: activity change, negative = inhibition [2, 19] -15% | activity change, negative = inhibition [3] -2.1% [at 2.29 µM] | activity change, negative = inhibition [4, 19] -2.7% | activity, negative = inhibition [5, 19] 9.58% | Potency [6] > 46 µM | Potency [7] > 9.22 µM | Potency [8] | Potency [9]

COc1cc(N=Nc2cccc(S(N)(=O)=O)c2)c2ccccc2c1N
inactive: Potency [1] > 11.4 µM | Potency [6] > 46 µM | Potency [7] > 9.22 µM | Potency [8] | Potency [9]

O=C(C[n+]1ccc2ccccc2c1)c1ccc2ccc3ccccc3c2c1
inactive: activity change, negative = inhibition [2, 19] 0.901% | activity change, negative = inhibition [4, 19] -15.5% | activity, negative = inhibition [5, 19] 0.433% | Potency [6] > 46 µM | Potency [7] > 9.22 µM | Potency [8] | Potency [9]
active: Potency [3] 2.51 µM

NC(=O)c1ncn([C@@H]2O[C@@H](CO)[C@@H](O)[C@H]2O)n1
inactive: activity change, negative = inhibition [2, 19] 18.3% [at 38 µM] | Potency [3] | activity change, negative = inhibition [4, 19] 17% [at 38 µM] | activity, negative = inhibition [5, 19] -14.5% [at 38 µM] | Potency [6] > 46 µM | Potency [7] > 46 µM | Potency [8] | Potency [9]

CC(=O)N1CCN(c2ccc(OC[C@@H]3CO[C@@](Cn4ccnc4)(c4ccc(Cl)cc4Cl)O3)cc2)CC1
inactive: activity change, negative = inhibition ([2]; at 17.2 µM (top of the series)) -18.1% | activity change, negative = inhibition ([2]; at 38 µM (top of the series)) -10.5% | activity change, negative = inhibition ([4]; at 17.2 µM (top of the series)) -5.42% | activity change, negative = inhibition ([4]; at 38 µM (top of the series)) -20.5% | activity, negative = inhibition ([5]; at 17.2 µM (top of the series)) -12.7% | activity, negative = inhibition ([5]; at 38 µM (top of the series)) -11.9% | Potency [6] > 46 µM and > 20.6 µM | Potency [7] > 46 µM and > 20.6 µM | Potency [9]

Nc1nc(-c2cccnc2)cc(-c2cc(-c3cccnc3)nc(N)n2)n1
inactive: activity change, negative = inhibition [2, 19] 16.4% | activity change, negative = inhibition [3] -15.9% [at 2.29 µM] | activity change, negative = inhibition [4, 19] 12.8% | activity, negative = inhibition [5, 19] 1.62% | Potency [6] > 46 µM | Potency [7] > 9.22 µM | Potency [8] | Potency [9]

CNC(=O)[C@@H]1O[C@@H](n2cnc3c(NCc4ccc(N)cc4)ncnc32)[C@@H](O)[C@H]1O
inactive: activity change, negative = inhibition [2, 19] -7.83% [at 38 µM] | Potency [3] | activity change, negative = inhibition [4, 19] 4.77% [at 38 µM] | activity, negative = inhibition [5, 19] -2.42% [at 38 µM] | Potency [6] > 46 µM | Potency [7] > 46 µM | Potency [8] | Potency [9] | outcome [10] | Potency [11] | outcome [12] | Potency [13] | Potency [14] | outcome [15] | outcome [16] | outcome [17] | Potency [18]
